Data: the supplement of paper PMC6555819

How the values were obtained:
Test in all cases: PBM binding z-score (relative to random genomic background probes); higher = stronger binding; sequences stand for … in GC…GCGATTGACAGCGTAGAATGAAGG
[1] = tested on: FXR:RXRa (NR concentration 270 nM, RXRa partner concentration 90 nM)
How it was run: (§1)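 Probes were double-stranded and carried 34-nt variable regions with direct-repeat seeds, single-nucleotide variants, half-site ablations and random human genomic background sequences, printed on custom Agilent 4×180K protein-binding microarrays. Arrays were incubated 1 h with ligand-free nuclear receptor dimers in PBS pH 7.4, 2% milk, 0.02% Triton X-100, 1 mM DTT, 0.2 mg/mL BSA and 0.4 mg/ml salmon testes DNA. Antibodies against each partner (one per run) detected binding, and scanned fluorescence was regression-normalized. Binding z-scores use the random background probes as reference.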

[2] = tested on: LXRa:RXRa (NR concentration 270 nM, RXRa partner concentration 90 nM)
How it was run: as §1

[3] = tested on: LXRa homodimer (NR concentration 270 nM)
How it was run: as §1

[4] = tested on: LXRb:RXRa (NR concentration 270 nM, RXRa partner concentration 90 nM)
How it was run: as §1

[5] = tested on: LXRb homodimer (NR concentration 270 nM)
How it was run: as §1

[6] = tested on: PPARa:RXRa (NR concentration 270 nM, RXRa partner concentration 90 nM)
How it was run: as §1

[7] = tested on: PPARg:RXRa (NR concentration 180 nM, RXRa partner concentration 90 nM)
How it was run: as §1

[8] = tested on: PPARg:RXRa 270nM:90nM, anti-RXR (NR concentration 270 nM, RXRa partner concentration 90 nM)
How it was run: as §1

[9] = tested on: PPARg:RXRa 30nM:10nM, anti-RXR (NR concentration 30 nM, RXRa partner concentration 10 nM)
How it was run: as §1

[10] = tested on: PPARg:RXRa 90nM:30nM, anti-RXR (NR concentration 90 nM, RXRa partner concentration 30 nM)
How it was run: as §1

[11] = tested on: PPARg:RXRa DBDmut IVT, anti-RXR (DBD mutation: RXRa K156A/R161A, NR concentration 270 nM, RXRa partner concentration 90 nM)
How it was run: as §1

[12] = tested on: PPARg:RXRa IVT, anti-PPARg (NR concentration 270 nM, RXRa partner concentration 90 nM)
How it was run: as §1

[13] = tested on: PPARg DBDmut:RXRa IVT, anti-PPARg (DBD mutation: PPARg1 K132A/R137A, NR concentration 270 nM, RXRa partner concentration 90 nM)
How it was run: as §1

[14] = tested on: PPARg DBDmut IVT, anti-PPARg (DBD mutation: PPARg1 K132A/R137A, NR concentration 270 nM)
How it was run: as §1

[15] = tested on: PPARg homodimer (NR concentration 180 nM)
How it was run: as §1

[16] = tested on: PXR:RXRa (NR concentration 270 nM, RXRa partner concentration 90 nM)
How it was run: as §1

[17] = tested on: PXR homodimer (NR concentration 270 nM)
How it was run: as §1

[18] = tested on: RARa:RXR (NR concentration 270 nM, RXRa partner concentration 90 nM)
How it was run: as §1

[19] = tested on: RARa homodimer (NR concentration 270 nM)
How it was run: as §1

[20] = tested on: RARb:RXRa (NR concentration 270 nM, RXRa partner concentration 90 nM)
How it was run: as §1

Row | Sequence | PBM binding z-score [1] | PBM binding z-score [2] | PBM binding z-score [3] | PBM binding z-score [4] | PBM binding z-score [5] | PBM binding z-score [6] | PBM binding z-score [7] | PBM binding z-score [8] | PBM binding z-score [9] | PBM binding z-score [10] | PBM binding z-score [11] | PBM binding z-score [12] | PBM binding z-score [13] | PBM binding z-score [14] | PBM binding z-score [15] | PBM binding z-score [16] | PBM binding z-score [17] | PBM binding z-score [18] | PBM binding z-score [19] | PBM binding z-score [20]
1 | ACAGACAGTTGATGAAGGTAACTCAGGCTATCAT | 0.165 | -0.156 | -0.193 | -0.191 | 0.0371 | -0.00843 | 0.507 | -0.149 | -0.0201 | -0.134 | -0.364 | -0.0113 | 0.732 | 0.538 | 0.771 | 0.245 | 0.258 | 0.287 | 0.632 | 0.225
2 | GCAGACAGGTGAAACTCAGGTAACTCAGGGTGGC | 0.432 | 0.209 | -0.137 | -0.208 | -0.746 | 1.13 | 0.585 | 0.196 | -0.602 | -0.156 | 0.904 | 0.656 | -0.318 | -0.994 | -0.214 | 0.118 | -0.356 | 0.625 | -0.536 | 0.901
3 | ACTAGTTGGTCAGCTGAGGTCACAGACAATTCGG | 2.95 | 3.29 | 1.84 | 3.27 | 0.184 | 3.71 | 1.72 | 2.16 | 0.454 | 1.43 | 1.59 | 2.68 | 0.63 | 0.453 | 2.49 | 5.14 | 1.43 | 4.65 | 0.482 | 3.48
4 | ATCTCTAGGTAAAGATAGTTCAGTGATTGCAAAT | 0.768 | 3.86 | 0.679 | 1.04 | 0.794 | 0.72 | 0.511 | 0.72 | 0.406 | 0.607 | 2.16 | 1.82 | 0.778 | 1.85 | 1.19 | 1.38 | 0.822 | 0.722 | 1.29 | 0.865
5 | TTACCAACGTGAAGGTCGTTGATCCCTCTGTAGA | 1.87 | 1.9 | 0.292 | 1.88 | -0.33 | 1.35 | 0.00743 | 0.541 | 0.511 | 0.656 | 0.422 | -0.0578 | -0.0855 | -0.0405 | 0.497 | 1.42 | 0.561 | 1.13 | -0.198 | 0.811
6 | TCTCGGAGGACACGAAAGGTCATAGCTCGACATC | 4.39 | 5.36 | 5.67 | 4.45 | 0.51 | 4.49 | 2.19 | 3.86 | 3.01 | 3.37 | 2.17 | 2.14 | 1.29 | 0.408 | 3.48 | 5.31 | 1.81 | 5.39 | 1.62 | 4.26
7 | GCTGCTAGGTCAGGTGGGTCAGCTAACGGGTACG | 1.62 | 1.2 | -0.394 | 0.981 | -0.0608 | 2.34 | 1.65 | 1.61 | -0.279 | 0.851 | 2.85 | 3.22 | 0.103 | -0.61 | 1.05 | 1.28 | -0.409 | 1.66 | -0.0518 | 3.56
8 | TCTAGCAGGCCAGAGGCTCACTCAAGAGGTACGG | -1.6 | -1.07 | -0.954 | -0.966 | -1.81 | -0.344 | 0.578 | 1.01 | 1.38 | 1.21 | 0.411 | -0.442 | -1.19 | -2.42 | -1.71 | -0.83 | -1.3 | -0.758 | -1.3 | -0.419
9 | CGAACTATGTCATTGACAGGACAGTGAATAGTAA | -0.339 | -0.306 | -0.302 | 0.00263 | -0.414 | 0.765 | 0.677 | 0.347 | 0.272 | 0.497 | 3.29 | 2.17 | 0.536 | 1.15 | 0.302 | 0.0899 | 0.452 | 0.317 | 0.439 | 0.614
10 | TCTCGGAGGACACGAATGGTCAGAGCTCGACATC | 0.104 | 0.0169 | -0.468 | -0.483 | -0.915 | -0.144 | 0.236 | 0.78 | 2.1 | 1.28 | 1.33 | -0.256 | -0.6 | -0.622 | -0.755 | -0.324 | -0.617 | -0.159 | -0.635 | 1.5
11 | CAAACTTGGTCAAGAGGTCAAAGTCCGCTTCCCG | 5.72 | 5.27 | 5.52 | 5.04 | 1.18 | 5.37 | 4.2 | 5.18 | 2.94 | 4.56 | 2.35 | 3.8 | 0.805 | 0.619 | 2.46 | 5.73 | 1.66 | 6.15 | 1.11 | 4.47
12 | CTCGAAAGGTCGTGCTCAGGTGGGTATACCAAAC | 5 | 3.41 | 0.337 | 3.41 | 0.396 | 4.5 | 2.17 | 3.18 | 0.828 | 1.96 | 0.456 | 1.65 | 0.375 | 0.179 | 1.84 | 3.14 | 0.555 | 3.84 | 0.327 | 3.9
13 | CAAGACAGGTGAGAAGGTAACTCAGCCTCGATTA | 0.353 | 0.452 | -0.0734 | 0.183 | 0.194 | 0.791 | 0.815 | 0.902 | 0.302 | 0.808 | 0.761 | 1.21 | -0.174 | -0.268 | 0.64 | 0.215 | 0.678 | 0.355 | 0.384 | 0.867
14 | TCATATAGGTATACAGGTGAAAGTCCGTAAGTTA | 1.01 | 1.13 | 0.26 | 1.2 | 0.257 | 1.9 | 2.4 | 3.24 | 3.8 | 3.58 | 2.8 | 2.54 | 0.449 | 1.54 | 1.33 | 0.873 | 0.816 | 1.03 | 1.2 | 0.603
